This passage reports normalized growth results from PubChem BioAssay AID1159580 (chemical genetic matrix, 2015).

Among all 5,500 compounds or so, about 2,000 (36%) were called active. Another 18% or so got no clear call; they are omitted. The list shows a part of the results. Unmarked numbers belong to inactive results. No stated cut-off is given here; in the data, active means normalized growth mostly below about 0.91 (no sharp cut-off); inconclusive means no clear call, values can overlap the other calls; inactive means mostly above about 0.92.

A short description of this assay: chemical genetic growth profiling, strain panel (AID 1159580).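 Further: tested at 20 µM; growth read once vehicle control cultures reached saturation at 30 °C; 1 = growth at the plate median or of vehicle wells; lower values mean less growth of the strain.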 To be noted: growth OD.
Where [1] appears, read: S. cerevisiae deletion strains, locus YAL013W, strain DEP1, active compounds read low.
Where [2] appears, read: S. cerevisiae deletion strains, locus YAL040C, strain CLN3, active compounds read low.
Where [3] appears, read: S. cerevisiae deletion strains, locus YCL061C, strain MRC1 (second series), active compounds read low.
[4] abbreviates: S. cerevisiae deletion strains, locus YDR150W, strain NUM1, active compounds read low.
Where [5] appears, read: S. cerevisiae deletion strains, locus YDR363W, strain ESC2, active compounds read low.
[6] abbreviates: S. cerevisiae deletion strains, locus YER002W, strain NOP16, active compounds read low.
The mark [7] stands for this setting: S. cerevisiae deletion strains, locus YJR075W, strain HOC1, active compounds read low.
[8] abbreviates: S. cerevisiae deletion strains, locus YMR263W, strain SAP30, active compounds read low.
[9] abbreviates: S. cerevisiae deletion strains, locus YNL128W, strain TEP1, active compounds read low.
Setting [10] is: S. cerevisiae deletion strains, locus YNL175C, strain NOP13, active compounds read low.
Where [11] appears, read: S. cerevisiae deletion strains, locus YNL197C, strain WHI3, active compounds read low.
[12] abbreviates: S. cerevisiae deletion strains, locus YNL224C, strain SQS1, active compounds read low.
The mark [13] stands for this setting: S. cerevisiae deletion strains, locus YNL322C, strain KRE1, active compounds read low.
Setting [14] is: S. cerevisiae deletion strains, locus YOR083W, strain WHI5 (second series), active compounds read low.
[15] abbreviates: S. cerevisiae deletion strains, locus YPL241C, strain CIN2, active compounds read low.
[16] abbreviates: S. cerevisiae deletion strains, locus YGR078C, strain PAC10, active compounds read low.
Setting [17] is: S. cerevisiae deletion strains, locus YMR307W, strain GAS1, active compounds read low.
The mark [18] stands for this setting: S. cerevisiae deletion strains, locus YNL153C, strain GIM3, active compounds read low.
[19] abbreviates: S. cerevisiae deletion strains, locus YBR229C, strain ROT2, active compounds read low.
Where [20] appears, read: S. cerevisiae deletion strains, locus YCL061C, strain MRC1, active compounds read low.
Where [21] appears, read: S. cerevisiae deletion strains, locus YDL101C, strain DUN1, active compounds read low.
Where [22] appears, read: S. cerevisiae deletion strains, locus YEL061C, strain CIN8, active compounds read low.
Setting [23] is: S. cerevisiae deletion strains, locus YHR030C, strain SLT2, active compounds read low.
The mark [24] stands for this setting: S. cerevisiae deletion strains, locus YHR087W, strain rtc3, active compounds read low.
Where [25] appears, read: S. cerevisiae deletion strains, locus YJR043C, strain POL32, active compounds read low.
The mark [26] stands for this setting: S. cerevisiae deletion strains, locus YLR039C, strain RIC1, active compounds read low.
Where [27] appears, read: S. cerevisiae deletion strains, locus YLR058C, strain SHM2 (second series), active compounds read low.
The mark [28] stands for this setting: S. cerevisiae deletion strains, locus YLR085C, strain ARP6, active compounds read low.
The mark [29] stands for this setting: S. cerevisiae deletion strains, locus YLR262C, strain YPT6, active compounds read low.
[30] abbreviates: S. cerevisiae deletion strains, locus YML094W, strain GIM5, active compounds read low.
Setting [31] is: S. cerevisiae deletion strains, locus YMR219W, strain ESC1, active compounds read low.
The mark [32] stands for this setting: S. cerevisiae deletion strains, locus YNL298W, strain CLA4 (second series), active compounds read low.
[33] abbreviates: S. cerevisiae deletion strains, locus YNR030W, strain Alg12, active compounds read low.
The mark [34] stands for this setting: S. cerevisiae deletion strains, locus YPL055C, strain LGE1, active compounds read low.
Where [35] appears, read: S. cerevisiae deletion strains, locus YPR135W, strain CTF4, active compounds read low.

As for `COc1cc2c(cc1C(F)(F)F)N(C(=O)Nc1cc(F)cc(-c3cccnc3)c1)CC2`, the normalized growth reads like this: under setting [1], 1.01; under setting [2], 1.08; under setting [3], 1; under setting [4], 1.02; under setting [5], 1; under setting [6], 1.05. Further, the normalized growth reads like this: under setting [7], 1.11 [resistant] (active); under setting [8], 1.01; under setting [9], 1.05; under setting [10], 1.01; under setting [11], 1.01; under setting [12], 1.02. Further, the normalized growth by setting is: under setting [13], 1.01; under setting [14], 0.9; under setting [15], 1.01.

In the case of `Cn1ccc2cc3c(cc21)CCN3C(=O)Nc1cccnc1`, the normalized growth runs as follows: under setting [1], 0.995; under setting [2], 1; under setting [3], 1.01; under setting [4], 0.992; under setting [5], 0.999; under setting [6], 0.999. The normalized growth is, setting by setting: under setting [16], 0.998; under setting [17], 1.01; under setting [18], 0.976; under setting [10], 0.981; under setting [11], 1; under setting [12], 0.989. In addition, the normalized growth is, setting by setting: under setting [13], 1.01; under setting [14], 0.969.

For the molecule `CN1CCc2cc(NC(=O)Nc3cccnc3)ccc21`, the normalized growth was 0.994 under setting [2]; 0.996 under setting [3]; 0.996 under setting [6]; 0.988 (S. cerevisiae deletion strains, locus YGR229C, strain SMI1, active compounds read low); 0.994 under setting [9]; 1.01 under setting [18]. Also, the normalized growth reads like this: under setting [10], 1.01; under setting [11], 0.992; under setting [12], 1.03; under setting [14], 0.977.

Regarding `c1ccc(C2CC2)c(OCC2=NCCN2)c1`, the normalized growth is, setting by setting: under setting [2], 1.05; under setting [3], 1.01; under setting [4], 1; under setting [5], 1.02; under setting [6], 0.98; under setting [16], 1.01. For the same molecule, the normalized growth is 1.01 under setting [8]; 0.994 under setting [10]; 0.984 under setting [11]; 0.994 under setting [12]; 0.999 under setting [13]; 1.02 under setting [14]. For the same molecule, the normalized growth under setting [15] is 1.01.

As for `O=C1CNC(=S)N1CCc1ccccn1`, the normalized growth under setting [1] was 0.992; the normalized growth under setting [19] is 0.987; the normalized growth under setting [20] is 0.99; the normalized growth under setting [21] was 0.978; the normalized growth under setting [4] is 0.994; the normalized growth under setting [22] was 0.999. Also, the normalized growth reads like this: under setting [16], 0.987; under setting [23], 0.951; under setting [24], 0.992; under setting [25], 0.991; under setting [7], 1.01; under setting [26], 0.973. The normalized growth is 0.979 under setting [27]; 1.02 under setting [28]; 0.962 under setting [29]; 0.945 under setting [30]; 0.993 under setting [31]; 1 under setting [8]. Moreover, the normalized growth is, setting by setting: under setting [17], 1.08; under setting [18], 1.01; under setting [32], 0.966; under setting [13], 0.983; under setting [33], 0.98; (S. cerevisiae deletion strains, locus YOL006C, strain TOP1, active compounds read low) 0.997. Moreover, the normalized growth is, setting by setting: under setting [34], 0.998; under setting [15], 1.03; under setting [35], 0.914; (S. cerevisiae strains, strain wild type, active compounds read low) 0.969.

In the case of `O=C1c2cccc3c(SCCO)ccc(c23)C(=O)N1CCc1ccccn1`, the normalized growth under setting [1] was 0.999; the normalized growth under setting [19] is 0.997; the normalized growth under setting [20] was 1; the normalized growth under setting [21] was 1.09; the normalized growth (S. cerevisiae deletion strains, locus YDL134C, strain PPH21, active compounds read low) is 1.01; the normalized growth under setting [4] was 1.02. Also, the normalized growth was 1 under setting [22]; 1.01 under setting [16]; 0.903 under setting [23]; 1 under setting [24]; 0.845 (active) (S. cerevisiae deletion strains, locus YJL187C, strain SWE1, active compounds read low); 0.994 under setting [25]. For the same molecule, the normalized growth reads like this: under setting [7], 0.984; under setting [26], 1; under setting [27], 0.991; under setting [28], 0.948; under setting [29], 1; under setting [30], 1.01. In addition, the normalized growth runs as follows: under setting [31], 0.995; under setting [8], 1.01; under setting [9], 1; under setting [18], 0.995; under setting [32], 0.993; under setting [13], 0.996. Also, the normalized growth by setting is: under setting [33], 0.989; under setting [34], 1.03; under setting [15], 0.989; under setting [35], 0.907.
